Pf growth 48h: P. falciparum growth inhibition at 48 hours (one generation); P. falciparum luciferase growth in erythrocytes, 48 h; Potency, µM (titrated, usually from 28.7 µM), without a hit: top-dose activity change, negative = inhibition, most hits filed as inhibitors; hit rate 5.9% among 310,000; AID 504832; note: % is set by controls: 0 for no effect and ±100 for the full control effect
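Cell-based growth assay: transgenic P. falciparum expressing firefly luciferase, cultured in red cells within RPMI 1640 containing 0.5% w/v Albumax, 24 mM bicarbonate and gentamycin. A drop in luciferase activity indicates inhibition.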
Pf growth 96h: inhibits malaria parasite growth, 96 h; P. falciparum luciferase reporter growth, 96 h; hit rate 6.9% among 320,000; Potency, µM (series often up to 28.7 µM), without a hit: at the highest dose activity change, negative = inhibition, actives largely listed as inhibitors; note: % is set by controls: 0 for no effect and ±100 for the full control effect
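Luminescence readout: decreased luciferase signal marks inhibited growth of reporter-expressing P. falciparum in infected red cells (2% hematocrit, 0.05% parasitemia final), exposed to compound two generations (96 h, 37 C, 5% CO2).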
SARS PLP yeast: inhibitors of SARS-CoV papain-like protease in yeast | S. cerevisiae expressing SARS-CoV PLpro, growth rescue | Potency, µM (titrated, usually from 32.9 µM), inactives show at the top dose activity, positive = growth rescue, actives largely listed as activators | hit rate 0.19% among 330,000 | AID 485353; calls by dose curve; note: 0% is about no effect; nearly all actives have a fitted effect of over 55% in size
Sm TGR block: S. mansoni TGR enzyme inhibition. Q962Y6. purified TGR, DTNB reduction, TNB absorbance 405 nm. Potency, µM (series often up to 114 µM), inactives show at the highest dose activity change, negative = inhibition, hits mostly inhibitors. hit rate 3% among 360,000; note: % is set by controls: 0 for no effect and ±100 for the full control effect; nearly all actives have a fitted effect of over 60% in size
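TGR 20 nM + NADPH 100 uM (dispensed conc.), cpd preinc 15 min RT; start with NADPH (500 uM addition) then DTNB (15 mM addition). Kinetic TNB absorbance, 405 nm filter. Four-parameter Hill fit across titration.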
An asterisk follows results filed as active; ? = inconclusive; . = not tested or not shown. Hits are enriched below; roughly 12% of the tested compounds scored in any of these assays. Unless noted, calls come from the whole dose curve; as a rule, active = well fitted curve in the direction sought with a large enough effect; inconclusive = small, poorly fitted or top-dose-only effect, or another doubt; inactive = no such curve, though single readings can be large; an effect the other way counts as inactive or inconclusive. Potency is the fitted concentration of half-maximal effect.

SMILES	Pf growth 48h	Pf growth 96h	SARS PLP yeast	Sm TGR block
Cc1ccc(S(=O)(=O)Nc2c(Cl)c(Cl)c(O)c3ccccc23)cc1	-21%	?	-27%	0.32µM*
C1=C(CCNc2ncnc3c2[nH]c2ccccc23)CCCC1	?	0.26µM*	-102%	2%
CC(Oc1cc2oc(=O)cc(-c3ccccc3)c2cc1Cl)C(=O)NCC1CCC(C(=O)O)CC1 (stereo unspecified)	-5%	?	4%	8%
O=C(CCc1ccc(S(=O)(=O)NCc2ccccc2)cc1)NCc1ccc2c(c1)OCO2	-4%	.	6%	-17%
COc1ccc(CCC(C)NCc2ccc(Cl)c(Cl)c2)cc1 (stereo unspecified)	9%	6.6µM*	-8%	-16%
COc1ccc(C(C)=O)cc1CSc1nnc(Nc2ccccc2C)s1	?	4.1µM*	13%	-3%
COC(=O)c1cc(NC(=O)CN(c2ccccc2)S(=O)(=O)N(C)C)ccc1Cl	.	.	.	6%
O=C(OCc1ccc([N+](=O)[O-])cc1)C1CC(=O)N(CCc2ccccc2)C1 (stereo unspecified)	0%	79%	-5%	-7%
CCC(C)NC(=O)CSc1nnc(-c2cc(OC)c(OC)c(OC)c2)c(-c2cc(OC)c(OC)c(OC)c2)n1 (stereo unspecified)	10µM*	14%	-1%	3%
Cc1ccc2c(c1)-n1c(nc3cc(F)ccc3c1=O)C(Cc1ccc(O)cc1)NC2=O (stereo unspecified)	.	.	-1%	.
CC(=O)N1CN(C2CC(C)(C)NC(C)(C)C2)Cc2c1sc1c2CCCC1	12µM*	12µM*	-12%	-11%
COc1ccc(Cl)cc1NC(=O)c1ccc(CN2C(=O)CCn3nc(C)cc32)cc1	.	.	.	5%
c1ccc(Nc2nc(N3CCCCC3)nc(N3CCCCC3)n2)cc1	.	9.3µM*	-2%	?
CSc1c(C#N)sc(=S)n1-c1ccc(C)cc1	?	10µM*	0%	43%
O=C(Nn1cnnc1)C1Cc2ccccc2CN1S(=O)(=O)c1ccc(F)cc1 (stereo unspecified)	16%	8.3µM*	2%	4%
O=C(Nc1ccccc1)NN(C(=O)CCl)c1ccccc1	13µM*	?	22%	3.5µM*
OCC1(CCc2ccccc2)CCN(Cc2cc(Cl)ccc2O)CC1	-26%	-24%	0%	10%
CSc1cccc(NC(=O)Cn2c(=O)n(Cc3ccccc3)c(=O)c3sc4ccccc4c32)c1	.	.	.	6%
CCN(CC)CCn1c2c(c(SCC(=O)Nc3ccc4c(c3)OCCO4)nc1=O)CCC2	?	2.1µM*	0%	-2%
Cc1cc(NC(=O)c2ccc(Cl)cc2Cl)no1	171%	3.7µM*	1%	-19%
Nc1nc2ccccc2n1/N=C/c1ccc2c(c1)OCO2	-22%	-24%	1%	10%
CCCSc1ccc([C@@H]2[C@H]3C(=O)N(CC)C(=O)[C@H]3[C@]3(C(=O)OC)CCCN23)cc1OC	?	?	6%	-18%
CCc1cccc(CC)c1NC(=S)NCCc1c(C)[nH]c2ccc(C)cc12	?	10µM*	?	-16%
O=c1c2cccnc2[nH]c(=S)n1CCCN1CCN(c2ccc(F)cc2)CC1	8%	.	8%	-17%
C=CCOc1ccccc1CNc1cccc(F)c1	-2%	10µM*	7%	-13%
SMILES	Pf growth 48h	Pf growth 96h	SARS PLP yeast	Sm TGR block
CCN(CC)c1ccc(NC(=O)c2ccc3c(c2)OCO3)c(C)c1	4%	131%	8%	0%
O=C(CN1C(=O)S/C(=C\c2cccs2)C1=O)Nc1ccc(C(=O)O)c(O)c1	-4%	2%	1%	-1%
C=CCNC(=S)Nc1ccc2nc(C)c(C)nc2c1	63%	55%	5%	40µM*
CCN(CC(=O)Nc1c(F)cccc1F)C(=O)CNC(=O)C1CCCCC1	-1%	23%	0%	-7%
CC(C)/C=C/CN1CCN(CCCc2ccccc2)C(CCO)C1 (stereo unspecified)	0%	?	-1%	0%
CCOc1ccc(Sc2cc(C(=O)NCCc3ccc(OC)c(OC)c3)c3ccccc3n2)cc1	.	.	.	8%
O=C(c1ccco1)N1N=C(c2ccco2)CC1c1ccc(Cl)cc1Cl (stereo unspecified)	8.3µM*	4.1µM*	-2%	-22%
CCOC(=O)c1ccccc1NC(=O)Cn1c(=O)n(-c2cccc(C)c2)c(=O)c2c1c1cc(C)ccc1n2C	.	.	.	3%
O=C(CCCn1c(=O)c2ccccc2n(CC(=O)Nc2cccc(C(F)(F)F)c2)c1=O)NCc1ccc2c(c1)OCO2	.	.	.	1%
CNC(=O)COC(=O)c1cc(-c2ccco2)nc2ccccc12	-6%	35%	-1%	2.8µM*
O=[N+]([O-])c1cc(S(=O)(=O)N2CCCCC2)ccc1NCCCN1CCOCC1	?	1.5µM*	-4%	14%
COc1ccccc1N1CCN(C(=O)CN2C(=O)COc3ccc(S(=O)(=O)N4CCOCC4)cc32)CC1	.	.	.	-13%
COC(=O)COc1nsnc1N1CCOCC1	5%	.	-2%	11%
Cc1ccc(C)c(N2CCN(c3nc4c(S(=O)(=O)c5ccccc5)nnn4c4ccc(Cl)cc34)CC2)c1	.	.	.	3%
OCCC1CN(Cc2c(O)ccc3ccccc23)CCN1CCc1ccccc1 (stereo unspecified)	?	-30%	0%	0.63µM*
CCCCCC(=O)Nc1cc(S(=O)(=O)N2CCOCC2)ccc1Oc1ccc(OCC)cc1	?	?	0%	6%
CCOC(=O)CNC(=O)Nc1cc(C(=O)NCc2ccc(C(C)C)cc2)ccc1N1CCCC1	.	.	.	7%
O=C(N/N=C\c1ccc(Br)o1)C1COc2ccccc2O1 (stereo unspecified)	-5%	?	-1%	.
COc1ccccc1N1C(=O)C2ON(c3ccccc3)C(c3ccc(N(C)C)cc3)C2C1=O (stereo unspecified)	25%	-17%	-63%	5µM*
Cc1ccc(-n2nc(C)c3c(C(=O)Nc4ccc(Br)c(C)c4)cc(C)nc32)cc1	.	.	.	5%
O=C(NCCc1ccccc1)C1CC(=O)N(C2CCCCCC2)C1 (stereo unspecified)	5%	-4%	1%	1%
COc1ccc(-n2c(=O)c3c4c(sc3n(Cc3ccc(F)cc3)c2=O)CN(C(C)=O)CC4)c(OC)c1	.	.	.	-5%
COc1ccc(C(=O)OCC(=O)c2c[nH]c3ccccc23)cc1OC	15µM*	4.7µM*	4%	-13%
CC(=O)Nc1cccc(-c2nc(-c3ccccc3)no2)c1	.	.	.	7%
CN(C)CCOc1ccccc1Cc1ccccc1	?	?	-1%	0%
